Assay outcomes from PubChem.
TWEAK-Fn14 inh: inhibitors of TWEAK-Fn14 interaction signaling; TWEAK-stimulated Fn14 reporter cells, luciferase luminescence, 8 h; inhibition, % at 10 µM; hit rate 2% among 360,000; AID 1159606; in the data active = inhibition above about 50%
Peg3 prom inh-1: Peg3 promoter activity inhibition; HeLa PEG-Prom luciferase reporter, luminescence, overnight; inhibition, % at 20 µM; hit rate 1.7% among 360,000;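 active = inhibition of at least 50% at 20 µM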
KKLEB tox: CF airway cell cytotoxicity counter-screen. KKLEB CF airway cells viability, ATPlite luminescence, overnight; stronger effect = lower value; cells stimulated with P. aeruginosa culture filtrate. activity change (cytotoxicity), % at 5 µM. hit rate 0.36% among 360,000. AID 602141;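 active = corrected activity change at or below -50% at 5 µM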
TROY NFkB inh: TROY signaling inhibition | hit rate 0.98% among 360,000 | AID 1347056 | Q293 LMP1-TROYcd NF-kB luciferase reporter, 4 h | inhibition, % at 10 µM;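 active = compounds whose plate-normalised and pattern-corrected inhibition of the luciferase reporter signal at the single screening dose is 50% or more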
CF NFkB inh: blocks PAF-induced NF-kB reporter in cystic fibrosis cells | inhibition, % at 5 µM | hit rate 0.86% among 360,000 | KKLEB NF-kB-GFP reporter, GFP fluorescence overnight;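 active = at least 50% inhibition at 5 µM, scaled per plate between neutral and stimulator controls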;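 also: PAF is a Pseudomonas aeruginosa culture filtrate used as stimulus; plate controls were PAF-stimulated DMSO wells for no effect and unstimulated DMSO wells for full effect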
HIF-2a block: blocks HIF-2a reporter activity | hit rate 0.72% among 360,000 | 786-0 RCC cells HIF-2a reporter, luciferase luminescence, overnight | inhibition, % at 18.8 µM | AID 624352;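 active = inhibition of the luminescence signal of 40% or more relative to plate controls, in a single-dose primary screen at 18.75 µM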
Peg3 prom inh-2: confirmation of Peg3 promoter inhibitors. shares compounds with Peg3 prom inh-1. HeLa PEG-Prom luciferase reporter, luminescence, overnight. inhibition, % at 20 µM. hit rate 84% among 1,300;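 active = at 20 µM dose, 40% or more inhibition averaged across four replicates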
Active calls of the source: *; · = not tested or not shown; ! = not active in a repeat. This is a sample that favours compounds with a hit; in the whole collection about 4% have one here.

SMILES	TWEAK-Fn14 inh	Peg3 prom inh-1	KKLEB tox	TROY NFkB inh	CF NFkB inh	HIF-2a block	Peg3 prom inh-2
O=C(Nc1ccc2c(c1)OCCO2)C1c2ccccc2OCC(=O)N1Cc1ccccc1 (centres undefined)	-2	·	·	-11	·	-1	·
Cc1ccc(/C=C2/Sc3ccc(C(=O)NCCN4CCOCC4)cc3NC2=O)cc1	0	5	-2	-8	-7	-21	·
CN(Cc1cccc2cnccc12)C(=O)c1cc(COc2ccc(F)cc2F)on1	15	15	3	23	-17	-12	·
Cc1ccc(-c2nc(C(Cl)Cl)c3ccccc3n2)cc1	13	111*	-25	-59	16	-86	99*
O=C1OC2(c3ccccc31)c1ccccc1-c1ccccc12	33	32	-14	-11	17	4	·
CC(=O)C(Cc1ccccc1)NC(=O)CCl (centres undefined)	8	23	-22	-24	-3	18	·
COc1ccc(N/C=C(\C=C\C#N)S(=O)(=O)c2ccccc2)cc1	0	-1	-8	6	12	15	·
CCS(=O)(=O)c1nnnn1-c1ccccc1S(C)(=O)=O	27	58*	1	1	29	21	38
CCOc1ccc(C(C(=O)NCC2CCCO2)N(C(=O)c2snc(C(N)=O)c2N)c2cccc(F)c2)cc1 (centres undefined)	2	22	5	4	-3	22	·
OCC1OC(n2ccc3c(NO)ncnc32)C(O)C1O (centres undefined)	82*	100*	-92*	46	86*	-9	98*
CCN(CC)c1ccc2nc3ccc(N)cc3[n+](-c3ccccc3)c2c1	11	89*	-8	-2	-18	1	72*
CC(=O)N1CCN(S(=O)(=O)c2cccc(C(=O)NCCC3=CCCCC3)c2)CC1	-10	4	11	1	5	9	·
Cn1c2ccccc2c2ccc3c(c21)C(=O)C=CC3=O	18	104*	-12	-13	33	-12	101*
COC(=O)C1=C(C(=O)OC)C(C(=O)OC)C(C(=O)OC)C(C(=O)OC)(C(=O)OC)C(C(=O)OC)=C1C(=O)OC (centres undefined)	1	107*	-6	-7	11	30	99*
CCOc1cc(CNCC(C)C)cc(Cl)c1OCc1ccccc1	6	9	-3	-10	8	7	·
CCC[C@@H]1C=C(C(=O)OCC)[C@H](c2ccccc2)N1S(=O)(=O)c1ccc(C)cc1	25	28	-2	-6	-7	-19	·
CC1=NOC(=O)/C1=C\c1ccc(-c2ccccc2Br)o1	96*	93*	-20	68*	58*	49*	99*
COC(=O)CSc1ccc2nnc(-c3ccc(OC)c(OC)c3)n2n1	-48	14	-15	5	7	19	·
COc1cccc(/C=C2/Sc3ccc(C(=O)NCCCN4CCCC4)cc3NC2=O)c1	-15	78*	-3	-34	-12	7	94*
Nc1ccc2c(c1)C(=NO)c1cc([N+](=O)[O-])ccc1-2	6	44	-7	21	31	-19	·
COc1cc(/C=C(\C#N)c2nc3ccccc3[nH]2)ccc1OC(=O)c1ccco1	22	-97	3	-52	-48	-168	·
CN(C)c1ccc(/C=C/c2ccc3c4ccccc4ccc3[n+]2-c2ccccc2)cc1	74*	106*	-10	72*	-131	96*	100*
NC(c1csc(Nc2nccc(C(F)(F)F)n2)n1)C1CCCCC1 (centres undefined)	-16	83*	0	6	-4	-1	94*
CC(C)N1CCc2c(sc(NC(=O)c3cc4cc([N+](=O)[O-])ccc4s3)c2C(N)=O)C1	-24	97*	-2	-3	-39	5	98*
Cc1cccc(N2CCN(C(=O)C3CCN(c4ncnc5c4nc4n5CCCCC4)CC3)CC2C)c1 (centres undefined)	51*	55*	-9	52*	-8	1	43*
SMILES	TWEAK-Fn14 inh	Peg3 prom inh-1	KKLEB tox	TROY NFkB inh	CF NFkB inh	HIF-2a block	Peg3 prom inh-2
O=C(Nc1nc2cc3c(cc2s1)OCO3)C1=COCCO1	101*	62*	-28	70*	8	55*	64*
CC1CCN(c2ccc(-c3cccs3)nn2)CC1	105*	82*	-81*	66*	-22	78*	78*
CCNc1nc(N)nc(-c2cc(Cl)ccc2O)n1	64*	101*	-49	1	88*	-185	-23
O=C(Cc1ccccc1)Nc1cccc([N+](=O)[O-])c1	-5	-1	-9	5	7	-3	·
CCCN(CCC)S(=O)(=O)c1ccc(Cl)c([N+](=O)[O-])c1	17	94*	-50*	33	60*	34	40
CC1(C)CC(NC(=O)c2cccc(S(=O)(=O)N(Cc3ccccc3)c3ccccc3)c2)CC(C)(C)N1	13	84*	10	14	15	13	92*
O=C(COc1ccc2c(c1)CCC2)Nc1ccccn1	97*	75*	-34	71*	16	60*	67*
Cc1ccc(-c2nn(-c3ccccc3)cc2CSC(=N)N)cc1	31	101*	-6	-36	-8	-26	41*
CC1(NC(=O)/C=C/c2nc3ccccc3s2)CCS(=O)(=O)C1 (centres undefined)	-14	-9	-22	29	23	-36	·
O=C1CC(c2ccc(F)cc2)Cc2nc(N3CCN(c4ccccc4)CC3)ncc21 (centres undefined)	45	11	2	-2	-12	5	·
O=c1cc(-c2ccccc2)oc2ccc(Cl)cc12	1	-281	-2	-65	-60	-270	·
O=C(c1cc(-c2ccccn2)nc2ccc(Cl)cc12)N1CCN(CCc2ccccc2)CC1	21	51*	-18	19	4	17	36
COc1cc(C=C(c2nc3ccccc3s2)c2nc3ccccc3s2)cc(OC)c1O	12	-71	8	5	-24	-56	·
COc1ccc(N(CC(=O)NCCSc2ccccc2)S(=O)(=O)c2ccccc2)c(OC)c1	19	39	11	4	-7	19	·
CC(=O)n1cc(N(C(=O)CCl)c2ccc([N+](=O)[O-])cc2)c2ccccc21	37	90*	-83*	5	80*	30	99*
CCN(CC)C(=O)c1ccc2nc([C@H]3C[C@H](O)[C@@H](CO)O3)[nH]c2c1	5	13	6	1	4	3	·
Cn1nc(C(C)(C)C)c([N+](=O)[O-])c1C(=O)NC1CCCCC1	-6	14	-12	-12	16	5	·
COc1cc(/C=C/C(=O)OCC(=O)NCc2ccco2)ccc1O	8	18	-14	4	16	14	·
O=C(CCN1C(=O)/C(=C/c2ccccc2Cl)SC1=S)NNC(=O)c1ccccc1O	-26	21	-1	-1	-16	13	·
COc1ccc(S(=O)(=O)N2c3ccccc3OCC2C)cc1 (centres undefined)	9	16	-8	26	18	29	·
NC(=O)N/N=C/c1ccccc1OCc1cccc2ccccc12	13	-1	-8	2	29	0	·
